Assay results as given in PubChem BioAssay AID2284330 (EPA ToxCast).
Records with an inconclusive call do not appear. The source made the active and inactive calls. The calls were made as follows: active = hit-call score of the fitted dose curve at least 0.9, where 1 is the maximum; inconclusive = response in the unintended direction; inactive = score below 0.9.

These compounds were tested on frog Glucocorticoid Receptor (GR), gene 397897 (assay: ATG_frGR_EcoTox2: Attagene TRANS-FACTORIAL EcoTox-2 HepG2 Assay for frog Glucocorticoid Receptor (GR)).
Description: ATG_EcoTox2 is a cell-based, multiplexed assay created by modifying the existing Attagene TRANS-FACTORIAL system to include a panel of nuclear receptors from some or all the following species: human (Homo sapiens), african clawed frog (Xenopus laevis), rainbow trout (Oncorhynchus mykiss), japanese medaka (Oryzias latipes), and zebrafish (Danio rerio). The ECOTOX2-FACTORIAL format uses HepG2, a human liver cell line, with measurements taken at 24 hours after chemical dosing in a 24-well plate. ATG_frGR_EcoTox2 is one of 29 assay components calculated in the ATG_EcoTox2 assay. It is designed to make measurements of mRNA induction, a form of inducible reporter, as detected with fluorescence intensity signals by Reverse transcription polymerase chain reaction (RT-PCR) and Capillary electrophoresis technology.The assay endpoint ATG_frGR_EcoTox2 was analyzed in the positive analysis fitting direction relative to DMSO as the negative control and baseline of activity. Using a type of inducible reporter, measures of mRNA for gain-of-signal activity can be used to understand the reporter gene at the transcription factor-level as they relate to the gene for glucocorticoid receptor. Furthermore, this assay endpoint can be referred to as a primary readout, because this assay has produced multiple assay endpoints where this one serves a reporter gene function. […]
Human liver HepG2 cells are transiently transfected with multiple reporter transcription units (MRTUs) in 6-well plates using FuGene 6 reagent (Roche; 3 ml FuGene/1 mg DNA). […] A major difference between the CIS and TRANS system is that in CIS activities of endogenous TFs are measured, whereas the TRANS assay evaluates changes in activities of exogenous, chimeric NR-Gal4 proteins. […] The fragments were purified using Qiaquick PCR columns (Qiagen), analyzed on an ABI 3130xL genetic analyzer (Applied Biosystems) with peak positions identified by using a set of X-rhodamine (ROX)-labeled MapMarker1000 molecular weight standards (BioVentures). […]

SMILES	outcome
O=P(Oc1ccccc1)(Oc1ccccc1)Oc1ccccc1	inactive
O=S(=O)(O)C(F)(F)C(F)(F)C(F)(F)C(F)(F)C(F)(F)C(F)(F)F	inactive
CCCCOCN(C(=O)CCl)c1c(CC)cccc1CC	inactive
